Only some compounds are listed: those with a hit (about 6.9% of all), similar ones and a draw of the others.
FXIIa mix inh – human factor XIIa inhibitors, primary screen, biochemical, pooled compound mixtures, fluorogenic substrate. Coagulation factor XII (Homo sapiens), P00748. 62,000 tested, 0.2% active. inhibition, % at 5 µM. purified FXIIa;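 further: 0% = enzyme without compound and 100% = no enzyme blank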
JNK3 blocker – JNK3 kinase activity inhibitors, primary screen, biochemical, human, purified enzyme; Mitogen-activated protein kinase 10 (Homo sapiens), P53779; HTS; inhibition, % at 8 µM; 60,000 tested, 0.61% active; AID 746, 2007; in the data active means inhibition above about 17%;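 further: 0% = DMSO and 100% = reference inhibitor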
Target sequence (P53779 whole entry, looked up): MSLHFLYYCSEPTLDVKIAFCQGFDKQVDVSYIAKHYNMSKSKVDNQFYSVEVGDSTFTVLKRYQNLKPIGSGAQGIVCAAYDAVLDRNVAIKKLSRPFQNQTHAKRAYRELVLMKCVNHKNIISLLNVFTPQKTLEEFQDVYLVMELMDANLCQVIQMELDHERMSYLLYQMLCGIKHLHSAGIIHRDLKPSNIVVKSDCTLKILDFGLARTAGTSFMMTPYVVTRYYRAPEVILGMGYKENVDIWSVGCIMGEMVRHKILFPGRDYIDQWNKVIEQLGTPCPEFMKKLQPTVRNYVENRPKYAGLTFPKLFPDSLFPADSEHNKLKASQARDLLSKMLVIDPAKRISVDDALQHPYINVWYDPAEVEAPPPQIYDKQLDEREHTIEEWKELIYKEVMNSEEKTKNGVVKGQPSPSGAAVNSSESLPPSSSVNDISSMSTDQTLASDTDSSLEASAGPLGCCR
M1 agonist – M1 muscarinic receptor agonists, primary screen, CHO-M1 cells, Fluo-4 calcium, agonist mode; Muscarinic acetylcholine receptor M1; Fluo-4 calcium fluorescence; hits give high values; B-score at 10 µM; 64,000 tested, 3% active;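 active means fluorescence rise, raw or as B-score row- and column-corrected plate score, outside the 99.7% band of its plate's samples, either direction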
FXIa mix inh – FXIa protease inhibitors in compound pools, primary screen, biochemical, 10-compound mixtures. purified FXIa, fluorogenic substrate, pooled mixtures. inhibition, % at 5 µM. 62,000 tested, 0.19% active;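 further: each value is inhibition by a whole ten-compound pool holding the compound; 0% = enzyme with no mixture and 100% = wells lacking enzyme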
M1 antagonist – antagonists of rat M1 muscarinic receptor | Muscarinic acetylcholine receptor M1 (Rattus norvegicus), P08482 | CHO-M1 cells, Fluo-4 calcium, ACh EC80 antagonist mode; hits give low values | B-score at 10 µM | 64,000 tested, 3.4% active | AID 628, 2007;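 active means calcium fluorescence response, raw or row-and-column corrected B-score, differing from the plate sample mean either way at a set confidence level, mostly lower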
Her2 expr inh – inhibitors of Her2 protein expression, primary screen, SKBR-3 cells, AlphaScreen, 66K library; Receptor tyrosine-protein kinase erbB-2 (Homo sapiens), P04626; SKBR-3 HER2 protein level, 18-24 h; hits give low values; HER2 level % of control, % at 10 µM; 65,000 tested, 0.69% active;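 active means HER2 level under 5% of the carrier-only control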;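 further: 100% = DMSO carrier and 0% = 500 nM PU-H71 HSP90 inhibitor; lower value means stronger loss of Her2 protein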
Active calls of the source: *; · = no result given. Unless noted, no stated cut-off is given here; in the data, active means inhibition above about 20% (passing the limit was not always enough); inactive means the rest.

SMILES	FXIIa mix inh	JNK3 blocker	M1 agonist	FXIa mix inh	M1 antagonist	Her2 expr inh
CCN(CC)c1ccc(NC(=O)CC2Oc3ccccc3NC2=O)c(C)c1 (stereo not given)	0.4	-9.0	-0.643	0.2	0.0548	69.8
Cc1cc(-n2ccc(=O)[nH]c2=O)nc(-c2ccccc2)n1	7.9	-12.4	0.803	9.6	-0.00965	95.4
Cc1noc(C)c1S(=O)(=O)N(CCc1ccccc1)Cc1ccccc1	-2.9	-0.5	0.725	5.0	0.113	74.4
CCOC(=O)Cc1c(C)nc2c(-c3cccc(Br)c3)c[nH]n2c1=O	10.1	2.0	-1.7	7.2	0.0559	78.3
O=C(CCn1nnc(-c2cccs2)n1)NC1CCCCC1	4.5	7.5	1.31	5.7	0.349	105.7
Cc1nnc(SC(=O)N2c3ccccc3Sc3ccccc32)s1	-7.9	-7.2	-0.784	8.2	-1.62	0.9*
Cc1cc(C)n(-c2nc3ccccc3c(=O)n2OCC(=O)Nc2c(C)cccc2C)n1	-17.5	3.0	0.618	5.5	-0.0986	95.3
O=C(NCc1ccccn1)c1ccc(Cn2cc(Br)cn2)o1	2.5	1.0	0.0587	-7.7	2.32*	173.5
CCOC(=O)CCC(NC(=O)c1ccc(NCN2C(=O)c3ccccc3C2=O)cc1)C(=O)OCC (stereo not given)	11.1	27.8*	0.62	19.2	0.00716	65.7
CCOc1ccccc1N(CC(=O)O)S(=O)(=O)c1ccccc1	-5.0	-4.8	0.654	40.3*	0.486	88.8
O=C(Cn1cc(C(F)(F)F)ccc1=O)N1CCN(S(=O)(=O)c2ccccc2)CC1	1.2	-8.1	-0.129	3.2	0.317	77.0
CCOC(=O)N1CCN(C(=O)CCCn2nc(C)c3sc4ccccc4c3c2=O)CC1	1.6	-17.1	2.61	-1.7	-0.418	76.7
Cc1cc(C)n(C(=O)c2ccc(S(=O)(=O)NCC3CCCO3)cc2)n1 (stereo not given)	3.0	-2.2	-0.216	10.0	-0.829	115.4
C=CCn1cnc2c(c1=O)c1nc3ccccc3nc1n2/N=C/c1cccc(OC)c1OC	1.8	1.5	4.78*	10.0	-1.42	96.2
CCCCc1c(O)c2ccccc2[nH]c1=O	1.7	-2.2	-0.0511	2.3	0.0548	87.6
CC(C)[C@H](NC(=O)OC(C)(C)C)c1nnc(S(=O)(=O)Cc2c(F)cccc2Cl)o1	4.7	-6.8	-0.955	17.5	-1.21	-12.5*
Cc1ccc(S(=O)(=O)c2c(C)nn(C(C)(C)C)c2OC(=O)C(C)(C)C)cc1	-2.3	-3.4	-0.197	-3.1	-0.313	111.1
C=CCn1c(SC(C)C(=O)NC2(C#N)CCCCC2)nnc1-c1ccc(OC)cc1 (stereo not given)	4.1	·	-0.521	22.1*	0.151	·
CC1(C)CC(=O)C2=C(C1)Oc1nc3ccccc3cc1C2C(C#N)C#N (stereo not given)	·	4.2	0.8	·	-0.636	6.8
O=C(c1cn(-c2ccccc2)nc1-c1ccncc1)n1nnc2ccccc21	57.6*	-3.3	0.73	86.7*	-1.54	74.3
CN(CCOc1ccc(Cl)cc1)c1ccc(S(=O)(=O)N2CCCCC2)cn1	2.2	-1.6	-0.492	39.8*	-0.824	91.3
Cc1nnc(NCCc2ccccc2)n(N)c1=O	-3.5	0.7	0.0714	0.2	1.55*	72.6
O=C(COc1ccc(Cl)cc1)OCC(=O)N1CCCCCC1	0.0	-1.5	-0.153	27.0*	0.251	109.7
CCOc1ccc(CNc2ccc(N3CCCC3)cc2)cc1	3.1	-1.9	0.457	-3.0	0.936	64.3
CCC(=O)N1CCN(c2ccc(Cl)cc2NC(=O)Cc2ccccc2)CC1	-18.1	-0.4	0.0186	3.2	0.711	109.4
SMILES	FXIIa mix inh	JNK3 blocker	M1 agonist	FXIa mix inh	M1 antagonist	Her2 expr inh
O=C(NCc1ccccn1)c1nnc(Cc2ccc(Cl)cc2)o1	7.3	7.0	-0.331	7.9	0.32	93.6
CCN(CC(=O)NC1CCCCCC1)S(=O)(=O)c1ccccc1	0.6	-2.0	0.794	0.2	-0.965	-28.0*
Cc1ccccc1Nc1nn2c(=O)c3ccccc3nc2s1	0.8	25.7*	-0.128	2.0	1.55	95.5
O=C(CSc1nncs1)NCc1ccc2c(c1)OCO2	-1.5	-3.5	-0.569	13.5	-0.239	98.9
Fc1ccccc1Cn1nnc2c(-n3ccnc3)ncnc21	-4.2	6.2	0.207	4.1	-0.383	101.2
Cn1cnc2c1c(=O)[nH]c(=O)n2C	-14.8	2.5	-0.237	6.9	-0.828	-17.8*
CCN(CC)c1nc(N)c2c(N)nc3c(c2c1C#N)CC(c1ccccc1)O3 (stereo not given)	10.7	-4.5	-0.531	0.7	2.16*	72.1
CC(C)C[C@H](N)c1nnc(S(=O)(=O)Cc2cccc(F)c2)o1	-1.1	8.0	·	14.4	·	74.4
COc1ccc(C(=O)Nc2ccncc2)cc1OC	3.9	2.3	-0.159	6.7	0.227	169.1
O=c1[nH]c2ccccc2c2nc3ccccn3c12	-11.2	47.4*	1.96	6.0	-0.675	33.8
Cc1ccc(C)c(SCC(=O)Nc2nnc(-c3ccccc3)o2)c1	1.0	1.5	17.2*	6.2	0.00128	104.9
Cc1onc(-c2ccccc2Cl)c1C(=O)NCCn1c(C)cc2ccccc21	11.1	0.7	-0.357	-22.7	0.241	80.6
Cn1cc(C(=O)NC2CCCCC2)c(=O)c2cc(S(=O)(=O)N3CCCC3)ccc21	0.6	0.7	·	2.5	·	-4.8*
O=S(=O)(c1ccc(F)cc1)N(CCO)CC(O)Cn1c2ccccc2c2ccccc21 (stereo not given)	-1.4	·	-0.602	6.6	1.01	-13.3*
COc1ccc(-c2c3c([nH]c(=S)c2C#N)CCC3)cc1	-0.5	46.0*	-1.39	-2.2	0.636	82.3
CC(C)(C)OC(=O)N[C@@H](Cc1ccccc1)c1nnc(S(=O)(=O)Cc2cccc(F)c2)o1	16.5	13.1	0.0678	6.2	-0.0797	-16.4*
CSc1nc(C)cc(-n2ccc(=O)[nH]c2=O)n1	3.3	-0.5	-0.244	-1.6	1.05*	85.8
CN(C)c1ccnc(SCc2ccccc2Cl)c1C#N	-18.3	14.6	-0.61	3.6	-0.104	184.9
O=C1C(C=NCCCn2ccnc2)=C(O)c2ccccc21	-13.2	4.6	-0.0214	-2.8	-0.121	102.2
CCCc1cc(=O)[nH]c(SCC(=O)c2cc(C)n(C(C)COC)c2C)n1 (stereo not given)	3.0	-4.7	0.215	-1.7	0.00379	114.9

From PubChem BioAssay
